The record followed here is PubChem BioAssay.

Structures are written as SMILES. Active and inactive are the calls of the source.

A short description of experiment [1]: binders of probe aFSTL3 on microarray, primary screen, stem cell growth factor project, biochemical, small-molecule microarray, fluorescence 635/667 (AID 1064).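 Further: measures binding of the biotinylated anti-FSTL3 antibody to printed compounds.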 To be noted: higher = more signal.
The nature of experiment [2]: binders from COS7 lysate, DM2A8 probe, primary screen, torsin A project, cell lysate, small-molecule microarray, fluorescence 635/667 (AID 1065). Particulars: higher = more signal, COS7 lysate expressing mutant human TOR1A.
Experiment [3] is described as follows: binders of probe aFGF2 on microarray, primary screen, stem cell growth factor project, biochemical, small-molecule microarray, fluorescence 635/667 (AID 1067).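 Further: measures binding of biotinylated aFGF2 protein to printed compounds on slides; z-score merges feature fluorescence and signal-to-noise across triplicate slides.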 Particulars: higher = more signal.
A short description of experiment [4]: binders of probe aFGF10 on microarray, primary screen, stem cell growth factor project, biochemical, small-molecule microarray, fluorescence 635/667 (AID 1071).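 Further: score merges 667 nm spot intensity and signal to noise from triplicate slides.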 To be noted: higher = more signal.
The target in experiment [5] is Neurogenic locus notch homolog protein 2 (Homo sapiens) (UniProt Q04721). Description: Notch2 binders on small-molecule microarrays, primary screen, biochemical, small-molecule microarray, 635 nm fluorescence, stem cell growth factors (AID 1073). To be noted: Notch2 binding, higher = more signal.
Chain of Neurogenic locus notch homolog protein 2 (Homo sapiens) (Q04721 whole entry, looked up, canonical isoform): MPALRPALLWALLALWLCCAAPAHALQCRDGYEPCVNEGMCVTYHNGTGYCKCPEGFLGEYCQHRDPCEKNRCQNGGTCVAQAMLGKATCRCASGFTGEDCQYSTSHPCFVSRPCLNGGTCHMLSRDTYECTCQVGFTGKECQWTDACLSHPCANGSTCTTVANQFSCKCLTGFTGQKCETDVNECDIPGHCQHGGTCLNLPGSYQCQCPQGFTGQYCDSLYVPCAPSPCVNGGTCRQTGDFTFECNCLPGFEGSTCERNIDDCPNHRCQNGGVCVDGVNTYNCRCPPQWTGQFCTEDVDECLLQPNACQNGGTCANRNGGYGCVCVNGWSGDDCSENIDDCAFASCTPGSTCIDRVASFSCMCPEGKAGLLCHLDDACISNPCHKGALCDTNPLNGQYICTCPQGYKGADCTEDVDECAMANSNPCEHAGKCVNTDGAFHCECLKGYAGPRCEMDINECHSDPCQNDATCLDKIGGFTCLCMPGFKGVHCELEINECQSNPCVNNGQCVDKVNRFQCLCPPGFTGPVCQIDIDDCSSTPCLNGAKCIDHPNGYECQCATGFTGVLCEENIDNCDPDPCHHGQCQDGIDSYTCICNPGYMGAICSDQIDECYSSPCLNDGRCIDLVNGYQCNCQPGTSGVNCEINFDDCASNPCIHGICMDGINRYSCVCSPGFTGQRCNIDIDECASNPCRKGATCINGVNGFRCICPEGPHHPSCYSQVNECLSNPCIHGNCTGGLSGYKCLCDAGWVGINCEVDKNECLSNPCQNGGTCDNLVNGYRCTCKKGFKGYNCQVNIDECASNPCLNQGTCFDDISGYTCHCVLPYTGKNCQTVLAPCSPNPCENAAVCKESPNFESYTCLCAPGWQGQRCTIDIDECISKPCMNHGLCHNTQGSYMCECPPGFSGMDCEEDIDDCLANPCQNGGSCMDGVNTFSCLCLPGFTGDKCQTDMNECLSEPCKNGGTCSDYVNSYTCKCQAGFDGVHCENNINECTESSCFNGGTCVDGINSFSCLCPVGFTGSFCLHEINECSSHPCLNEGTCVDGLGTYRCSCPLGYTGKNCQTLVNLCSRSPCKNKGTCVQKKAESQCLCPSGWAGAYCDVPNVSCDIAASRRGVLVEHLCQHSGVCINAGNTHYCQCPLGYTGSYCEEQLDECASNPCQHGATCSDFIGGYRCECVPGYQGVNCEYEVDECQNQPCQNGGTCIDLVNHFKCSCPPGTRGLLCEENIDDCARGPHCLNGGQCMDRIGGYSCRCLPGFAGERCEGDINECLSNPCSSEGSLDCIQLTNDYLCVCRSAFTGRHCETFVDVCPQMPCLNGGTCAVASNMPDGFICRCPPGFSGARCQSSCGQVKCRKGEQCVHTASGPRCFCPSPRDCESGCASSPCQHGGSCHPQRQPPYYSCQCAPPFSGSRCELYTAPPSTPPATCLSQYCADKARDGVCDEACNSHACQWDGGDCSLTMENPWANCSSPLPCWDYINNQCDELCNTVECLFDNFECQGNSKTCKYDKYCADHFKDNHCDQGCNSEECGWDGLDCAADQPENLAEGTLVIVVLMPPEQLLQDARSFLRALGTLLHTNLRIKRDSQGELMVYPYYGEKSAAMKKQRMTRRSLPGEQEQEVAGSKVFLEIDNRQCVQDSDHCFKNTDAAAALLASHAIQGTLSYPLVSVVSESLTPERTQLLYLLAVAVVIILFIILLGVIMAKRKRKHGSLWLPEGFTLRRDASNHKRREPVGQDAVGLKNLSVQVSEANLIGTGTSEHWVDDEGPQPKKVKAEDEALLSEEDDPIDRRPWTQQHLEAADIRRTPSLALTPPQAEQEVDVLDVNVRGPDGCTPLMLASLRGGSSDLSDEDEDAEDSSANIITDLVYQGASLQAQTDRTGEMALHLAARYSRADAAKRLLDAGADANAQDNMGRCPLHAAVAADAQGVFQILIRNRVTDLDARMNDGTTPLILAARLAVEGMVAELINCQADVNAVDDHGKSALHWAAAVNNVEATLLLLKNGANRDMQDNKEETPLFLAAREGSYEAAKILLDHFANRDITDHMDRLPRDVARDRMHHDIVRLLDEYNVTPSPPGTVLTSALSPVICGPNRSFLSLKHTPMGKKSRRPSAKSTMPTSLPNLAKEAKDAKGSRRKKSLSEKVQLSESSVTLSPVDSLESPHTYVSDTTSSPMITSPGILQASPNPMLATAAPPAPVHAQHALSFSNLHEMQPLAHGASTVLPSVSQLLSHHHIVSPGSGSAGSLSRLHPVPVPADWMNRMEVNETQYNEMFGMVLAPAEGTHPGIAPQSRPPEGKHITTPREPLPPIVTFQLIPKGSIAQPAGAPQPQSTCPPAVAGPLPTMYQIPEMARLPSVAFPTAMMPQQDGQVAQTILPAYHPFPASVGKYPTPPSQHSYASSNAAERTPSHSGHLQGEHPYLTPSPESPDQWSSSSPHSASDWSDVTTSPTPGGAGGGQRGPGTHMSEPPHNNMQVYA
Experiment [6] has as its target Pro-neuregulin-1, membrane-bound isoform (Homo sapiens) (UniProt Q02297). Kind of experiment: NRG1 binders on small-molecule microarrays, primary screen, psychiatric disease protein project, biochemical, small-molecule microarray, fluorescence 635/667 (AID 1075).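 Further: score combines 667 nm spot fluorescence with signal to noise.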 Particulars: NRG1 binding, 635 nm fluorescence, higher = more signal.
Experiment [7] deals with Neuregulin-1 EGF-like domain. Description: binders of neuregulin-1 EGF-like domain, primary screen, biochemical, small-molecule microarray, 635 nm fluorescence (AID 1081).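 Further: binding of the protein to compounds printed on small-molecule microarray slides.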 To be noted: small-molecule microarray binding, higher = more signal.
A short description of experiment [8]: FRG1 promoter luciferase signal modulators, primary screen, FRG1 inhibition for FSHD, cell-based, C2C12 myotubes, firefly/Renilla luciferase, luminescence (AID 1084). Particulars: higher = more signal, called active from +8 up or from −8 down.
Experiment [9] in a line: binders of probe aFST on microarray, primary screen, stem cell growth factor project, biochemical, small-molecule microarray, fluorescence 635/667 (AID 1086).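 Further: score merges 667 nm fluorescence with signal-to-noise of each printed compound spot.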 To be noted: higher = more signal.
Experiment [10] in a line: binders of probe aHhip on microarray, primary screen, stem cell growth factor project, biochemical, small-molecule microarray, fluorescence 635/667 (AID 1087).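 Further: score merges spot fluorescence at 667nm with spot signal to noise ratio.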 To be noted: higher = more signal.

Chain of Pro-neuregulin-1, membrane-bound isoform (Homo sapiens) (Q02297 whole entry, looked up, the tested form may be a part, canonical isoform): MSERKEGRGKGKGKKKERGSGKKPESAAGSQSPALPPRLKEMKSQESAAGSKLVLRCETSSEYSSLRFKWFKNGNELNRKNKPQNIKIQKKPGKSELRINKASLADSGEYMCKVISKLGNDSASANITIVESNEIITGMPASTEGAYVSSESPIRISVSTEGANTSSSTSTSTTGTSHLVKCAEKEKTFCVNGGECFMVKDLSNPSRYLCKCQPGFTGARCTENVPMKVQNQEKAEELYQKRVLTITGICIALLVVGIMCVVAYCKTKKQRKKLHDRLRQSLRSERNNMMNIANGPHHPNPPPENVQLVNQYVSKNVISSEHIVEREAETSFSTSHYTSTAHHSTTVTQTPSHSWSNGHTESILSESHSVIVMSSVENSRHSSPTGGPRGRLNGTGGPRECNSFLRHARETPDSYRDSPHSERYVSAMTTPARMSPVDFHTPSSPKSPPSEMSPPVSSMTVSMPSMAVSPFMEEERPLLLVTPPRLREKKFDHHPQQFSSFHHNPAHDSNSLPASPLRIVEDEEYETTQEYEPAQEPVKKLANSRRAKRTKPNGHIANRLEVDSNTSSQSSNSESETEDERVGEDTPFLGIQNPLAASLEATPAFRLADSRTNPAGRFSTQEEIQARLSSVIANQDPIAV

For `CCCCCN1CC=CC23O[C@@H]4C=CCOC(=O)[C@@H]4[C@H]2C(=O)N(CCO)[C@@H]3C1=O` (stereo not given in full), the composite z-score is 0.388 in [1]; 0.483 in experiment [2]; -0.177 in experiment [3]; 0.162 in [4]; -1.27 in [5]; 1.6 in experiment [6]. Further, the composite z-score is 1.48 in [7], -0.455 in experiment [9] and -0.199 in experiment [10]. The z-score in experiment [8] is -0.0097 (inactive).

`[N-]=[N+]=NCc1ccccc1C[C@@]1(C(=O)N2CCCCC2)N=C(c2ccc(OCCCO)cc2)O[C@@H]1c1ccccc1CN=[N+]=[N-]`: the composite z-score in [1] turned out to be 0.319; in experiment [2] it was 1.42; in experiment [3] it was 0.0234; in [4], 0.144; in experiment [5], 1.14; in [6], 0.698. Moreover, the composite z-score was 0.901 in experiment [7], 0.828 in [9] and -0.177 in [10]. For the same compound, the z-score in [8] is -3.69 (inactive).

In the case of `CC(C)CCC[C@@H](C)[C@H]1CC[C@@]2(C)C3=C(CC[C@]12C)[C@@]1(C)CC[C@H](OC(=O)c2ccccc2)C(C)(C)C1CC3` (stereo not given in full), the composite z-score was -0.438 in experiment [1]; 0.299 in experiment [2]; -0.0916 in experiment [3]; 0.157 in experiment [4]; 0.474 in [5]; 0.0304 in [6]. Moreover, the composite z-score in experiment [7] is -0.0239; in [9] it was 0.526; in [10] it was 0.93. The z-score in experiment [8] is -0.374 (inactive).

As for `C=CCC(OC(C)=O)[C@@H]1[C@@H](N(Cc2ccc(-c3ccccc3)cc2)C(=O)c2ccc(C)cc2)c2cc(OCCCO)ccc2N1C(=O)Cc1ccc2ccccc2c1` (stereo not given in full), the composite z-score in experiment [1] was -0.377; in experiment [2] it was -0.221; in experiment [3] it was -0.107; in experiment [4], 0.0733; in [5], 0.0573; in experiment [6], -0.283. For the same compound, the results for the composite z-score in experiment [7], in experiment [9] and in experiment [10] were -0.422, 0.203 and -0.134, respectively. In addition, the z-score in [8] is -2.08 (inactive).

For the compound `CS(=O)(=O)CCOC(=O)C1=CC(CCCO)=CC(C2CC2)N(Cc2cccc(OC(F)(F)F)c2)C=C1C(=O)OCCS(C)(=O)=O` (stereo not given), the composite z-score in [1] is -0.527; in experiment [2] it was 0.314; in experiment [3], -0.0734; in experiment [4], 0.147; in [5] it was -0.116; in [6] it was 1.07. For the same compound, the composite z-score in experiment [7] is 0.897; in experiment [9], 0.0187; in [10], -0.0994. Also, the z-score in experiment [8] is 0.677 (inactive).

For the compound `COc1cc2c(cc1O)C(c1ccc(CN3CCCC3)cc1)N(C)CC2` (stereo not given), the composite z-score in experiment [1] is -1.13; in experiment [2], -0.77; in experiment [3], -0.148; in experiment [4], 0.0711; in experiment [5], -0.101; in [6], 2.19. Moreover, the composite z-score is 1.07 in [7], -0.382 in [9] and -0.81 in experiment [10]. For the same compound, the z-score in [8] was -0.426 (inactive).

On to `COC(=O)[C@@]1(Cc2ccc(OC)cc2)[C@H]2c3cc(C(=O)N4CCCC4)n(Cc4ccc(OC(F)(F)F)cc4)c3C[C@H]2CN1C(=O)c1ccccc1`, for which the composite z-score in [1] is 0.572; in experiment [2], -1.05; in experiment [3], 0.225; in experiment [4], 0.703; in experiment [5], 1.74; in [6], 1.39. For the same compound, the figures for the composite z-score in [7], in experiment [9] and in experiment [10] were 0.283, 1.28 and 0.113, respectively. Further, the z-score in experiment [8] is 0.612 (inactive).

With `CCCNC(=O)[C@@]1(Sc2ccc(C)cc2)CC(=O)N(C2CCCCC2)[C@@H]1c1ccc(CO)cc1I`, the composite z-score is 0.152 in [1]; 0.481 in experiment [2]; -0.0788 in [3]; 0.182 in [4]; 0.517 in [5]; 0.772 in [6]. In addition, the composite z-score was 1.25 in [7], -0.0962 in [9] and -0.383 in experiment [10]. In addition, the z-score in experiment [8] was -3.57 (inactive).

On to `CC(C)N1CC=CC23O[C@@H]4/C=C\CCCOC(=O)C4[C@H]2C(=O)N(CCCCCCO)[C@@H]3C1=O` (stereo not given in full), for which the composite z-score in [1] was 0.59; in experiment [2] it was 0.525; in [3] it was -0.0924; in experiment [4], 0.716; in experiment [5], -0.602; in experiment [6], 2.01. Besides, the composite z-score in experiment [7] was 1.03; in [9], -0.302; in [10] it was 0.139. The z-score in experiment [8] was 0.163 (inactive).

Take `CCc1cccc(NC(=O)O[C@H]2[C@H](OC(=O)Nc3ccccc3)[C@H](OC(=O)Nc3ccccc3)[C@@H](OC)O[C@@H]2CO)c1`: the composite z-score is -0.0949 in experiment [1]; 0.0776 in [2]; 0.0457 in [3]; 1.2 in experiment [4]; 1.19 in [5]; 1.7 in experiment [6]. The composite z-score in [7] was 1.25; in [9] it was 0.766; in experiment [10], -0.201. Moreover, the z-score in [8] was 2.16 (inactive).

Regarding `Cc1cccc([C@H]2C[C@H]3C(I)=C[C@@H]2C(=O)[C@]32CO2)c1`, the composite z-score is 0.165 in experiment [1]; 0.0974 in experiment [2]; -0.128 in experiment [3]; -0.152 in experiment [4]; -0.714 in [5]; -0.507 in experiment [6]. In addition, the values for the composite z-score in experiment [7], in [9] and in experiment [10] were -0.38, -0.0256 and -0.236, respectively. Also, in [8], the z-score was 2.56 (inactive).

In the case of `NCCCCCNC(=O)[C@@H]1C[C@@H]2C(=O)N3CCC[C@H]3C(=O)N2[C@@H]1c1ccc(O)cc1`, the composite z-score in [1] worked out at 1.19; in experiment [2] it was 0.0642; in experiment [3] it was 0.0232; in [4] it was 0.42; in experiment [5], 0.714; in experiment [6] it was 0.976. The figures for the composite z-score in [7], in [9] and in [10] were 1.1, 1 and 0.0053, respectively. Moreover, in experiment [8], the z-score was 0.0207 (inactive).

For `O=C1N[C@@H](Cc2ccccc2)C(=O)N2[C@@H]1C[C@@H](C(=O)O)[C@H]2c1ccc(O)cc1`, the composite z-score in experiment [1] is 0.106; in experiment [2], 0.726; in experiment [3], -0.0773; in experiment [4], 0.473; in experiment [5] it was 0.0865; in [6] it was 1.77. Further, the composite z-score is 1.37 in experiment [7], 0.661 in experiment [9] and -0.257 in experiment [10]. Also, the z-score in experiment [8] was 4.65 (inactive).

Regarding `CCOC(=O)C1=C[C@@H](C(C)(C)C)N(S(=O)(=O)c2ccc(C)cc2)[C@H]1c1cccc(Cl)c1`, the composite z-score in experiment [1] was -0.308; in [2], 0.314; in experiment [3], 0.0526; in [4] it was 0.666; in [5] it was 1.54; in experiment [6], 0.831. The values for the composite z-score in experiment [7], in experiment [9] and in experiment [10] were 0.979, 0.799 and -0.14, respectively. Moreover, the z-score in [8] is -2.24 (inactive).

For the compound `COC(=O)C(CC#Cc1ccc2c(c1)[C@]1(C(=O)N2)[C@H](c2ccc(O)cc2)N2[C@H](c3ccccc3)[C@H](c3ccccc3)OC(=O)[C@H]2[C@@H]1C(=O)N1CCCCCCC1)C(=O)OC`, the composite z-score turned out to be 3.08 in [1]; 0.716 in experiment [2]; 0.61 in [3]; 0.156 in experiment [4]; 1.08 in experiment [5]; 1.19 in [6]. Further, the values for the composite z-score in experiment [7], in experiment [9] and in [10] were 1.19, 2.44 and 0.17, respectively. Besides, the z-score in [8] was -0.546 (inactive).
